For 24 compounds, outcome and AC50 results are on record in PubChem BioAssay (EPA / NIEHS).

Activity calls are given as the source filed them. How the source made its calls: active means hit-call score of the fitted dose curve at least 0.9, where 1 is the maximum; inactive means score below 0.9.

What is called AC50 is the concentration at which the activity in the assay is half-maximal.

Experiment [1] in a line: ATG_GLI_CIS: Attagene CIS-FACTORIAL HepG2 Assay for human Zinc Finger Protein GLI1 (AID 2282945). Particulars: HepG2, Attagene cis-factorial reporter mRNA, GLI element; actives raise or lower the signal. The method, boiled down:
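HepG2 cells transiently transfected with cis-promoter multiplexed reporter units report endogenous transcription factor activity. After 24 h chemical exposure, reporter mRNA was quantified by RT-PCR, 6-FAM labelling, HpaI digestion and capillary electrophoresis, with bidirectional fitting against DMSO.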

Experiment [2] addresses Bile acid receptor (Homo sapiens) (UniProt Q96RI1). In words: ATG_IR1_CIS: Attagene CIS-FACTORIAL HepG2 Assay for human Nuclear Receptor Subfamily 1 Group H Member 4 (NR1H4), IR1 submotif (AID 2282946). Particulars: IR1 reporter transcription, actives raise or lower the signal. The procedure, abridged:
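Readout: reporter transcript levels by RT-PCR with fluorescent capillary electrophoresis, from HepG2 cells transiently transfected with multiplexed cis-regulated reporters and dosed 24 h. Gain- or loss-of-signal fitted versus DMSO negative control.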

Experiment [3] can be described thus: ATG_GRE_CIS: Attagene CIS-FACTORIAL HepG2 Assay for human Glucocorticoid Response Elements (GRE) (AID 2282947). Conditions: HepG2 GRE cis-reporter, Attagene multiplex mRNA; actives raise or lower the signal. The procedure, abridged: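 Cells (HepG2) bearing transfected cis-promoter reporter transcription units were treated with chemical for 24 hours. Reporter mRNA was measured via RT-PCR with capillary electrophoresis, and activity was fitted in both directions relative to DMSO.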

Experiment [4] in a line: ATG_ISRE_CIS: Attagene CIS-FACTORIAL HepG2 Assay for human Interferon Regulatory Factor 1 (IRF1) binding to an Interferon-Stimulated Response Element (ISRE) (AID 2282948). Conditions: HepG2 ISRE cis-reporter (Attagene), mRNA transcription readout; actives raise or lower the signal. The procedure, abridged:
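Read-out: fluorescent RT-PCR products resolved by capillary electrophoresis, reporting endogenous transcription factor activity via ISRE-driven reporter mRNA in transfected HepG2 cells dosed for 24 h; gain or loss fitted relative to DMSO.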

Experiment [5] can be described thus: ATG_M_32_CIS: Attagene CIS-FACTORIAL HepG2 Assay for M32 Transcription Factor (Internal Marker) (AID 2282949).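 Further: background control marker of the multiplexed CIS panel rather than a real target.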 Conditions: HepG2 Attagene cis-factorial M32 reporter, mRNA; actives raise or lower the signal. The method, boiled down: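 HepG2 transfectants (cis-regulated reporter transcription units) dosed 24 h. Reporter mRNA by RT-PCR plus CE, analysed as gain or loss relative to DMSO.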

The nature of experiment [6]: ATG_M_06_CIS: Attagene CIS-FACTORIAL HepG2 Assay for M06 Transcription Factor (Internal Marker) (AID 2282950). Particulars: HepG2 Attagene CIS-FACTORIAL M06 internal marker reporter; actives raise or lower the signal. The method, boiled down: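 Cells (HepG2, transiently carrying cis-driven reporter units) receive chemical for 24 h before RNA isolation. Reporter cDNA is PCR-amplified, FAM-labelled by primer extension, HpaI-digested and sized on a capillary analyser.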

Experiment [7] addresses Hypoxia-inducible factor 1-alpha (Homo sapiens) (UniProt Q16665). Nature of the experiment: ATG_HIF1a_CIS: Attagene CIS-FACTORIAL HepG2 Assay for human Hypoxia Inducible Factor 1 (HIF1A) (AID 2282951). Particulars: HepG2 Attagene cis-factorial HIF1a reporter transcription; actives raise or lower the signal. The method, boiled down:
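After 24 h chemical exposure of reporter-transfected HepG2 cells, reporter cDNA was PCR-amplified, labelled by 6-FAM primer extension (2 min 95 C, 20 s 68 C, 10 min 72 C), HpaI-cut (2 h, 37 C) and analysed by CE.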

The target in experiment [8] is Hepatocyte nuclear factor 6 (Homo sapiens) (UniProt Q9UBC0). In words: ATG_HNF6_CIS: Attagene CIS-FACTORIAL HepG2 Assay for human Hepatocyte Nuclear Factor 6 (HNF6) (AID 2282952). Particulars: HepG2 Attagene cis-factorial HNF6 reporter transcription; actives raise or lower the signal. The procedure, abridged:
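First, HepG2 cells were transfected with the multiplexed cis reporter library and dosed with chemical for 24 h. Next, RNA was reverse-transcribed, PCR-amplified and fluorescently labelled. Finally, HpaI-digested fragments were read by capillary electrophoresis.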

Experiment [9] deals with Heat shock factor protein 1 (Homo sapiens) (UniProt Q00613). In words: ATG_HSE_CIS: Attagene CIS-FACTORIAL HepG2 Assay for human Heat Shock Transcription Factor 1 (HSE) (AID 2282953). Conditions: HepG2 HSE cis-reporter, Attagene RNA transcription; actives raise or lower the signal. The method, boiled down: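 Liver-derived HepG2 cells carry transiently introduced multiple reporter units governed by cis promoters. Reporter RNA measured 24 h post-dose through reverse transcription, PCR amplification, fluorescent labelling and capillary electrophoresis, normalised to DMSO.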

A short description of experiment [10]: ATG_MRE_CIS: Attagene CIS-FACTORIAL HepG2 Assay for human Metal Responsive Element (MRE) (AID 2282954). Conditions: HepG2 MRE cis-reporter transcription, Attagene multiplex; actives raise or lower the signal. The method, boiled down:
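Cells were transfected with cis-promoter reporter transcription units, then dosed for 24 h. RNA was reverse-transcribed, amplified, fluorescently labelled and resolved by capillary electrophoresis, and activity was fitted in both directions relative to DMSO.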

Heat shock factor protein 1 (Homo sapiens), sequence (Q00613 whole entry, looked up): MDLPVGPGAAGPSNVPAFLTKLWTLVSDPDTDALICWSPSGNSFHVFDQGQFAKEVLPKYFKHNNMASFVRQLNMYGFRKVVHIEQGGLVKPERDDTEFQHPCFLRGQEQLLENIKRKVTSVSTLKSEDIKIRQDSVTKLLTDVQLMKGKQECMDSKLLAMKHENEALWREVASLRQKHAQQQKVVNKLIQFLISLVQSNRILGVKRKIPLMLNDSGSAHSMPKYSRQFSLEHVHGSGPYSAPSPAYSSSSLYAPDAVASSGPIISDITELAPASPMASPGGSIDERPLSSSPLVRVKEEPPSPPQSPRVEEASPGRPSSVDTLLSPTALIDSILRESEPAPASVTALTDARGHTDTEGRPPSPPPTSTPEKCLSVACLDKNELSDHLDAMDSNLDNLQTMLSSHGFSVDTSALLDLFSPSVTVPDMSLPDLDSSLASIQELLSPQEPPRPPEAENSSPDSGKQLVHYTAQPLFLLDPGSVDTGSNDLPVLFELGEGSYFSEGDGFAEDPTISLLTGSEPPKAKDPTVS
Bile acid receptor (Homo sapiens), sequence (Q96RI1 whole entry, looked up): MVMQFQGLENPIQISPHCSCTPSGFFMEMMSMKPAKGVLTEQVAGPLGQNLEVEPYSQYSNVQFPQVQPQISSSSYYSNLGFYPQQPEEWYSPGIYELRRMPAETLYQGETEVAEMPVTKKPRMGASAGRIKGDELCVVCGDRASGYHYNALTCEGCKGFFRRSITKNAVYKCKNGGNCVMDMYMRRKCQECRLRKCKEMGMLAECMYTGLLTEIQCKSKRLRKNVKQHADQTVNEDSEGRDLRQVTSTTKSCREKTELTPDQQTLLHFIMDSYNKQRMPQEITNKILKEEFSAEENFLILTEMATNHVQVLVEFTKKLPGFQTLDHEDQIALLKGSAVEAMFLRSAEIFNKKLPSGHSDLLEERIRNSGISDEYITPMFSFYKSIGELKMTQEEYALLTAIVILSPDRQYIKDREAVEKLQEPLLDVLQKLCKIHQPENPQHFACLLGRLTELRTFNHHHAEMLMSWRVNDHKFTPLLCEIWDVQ
Hypoxia-inducible factor 1-alpha (Homo sapiens), sequence (Q16665 whole entry, looked up): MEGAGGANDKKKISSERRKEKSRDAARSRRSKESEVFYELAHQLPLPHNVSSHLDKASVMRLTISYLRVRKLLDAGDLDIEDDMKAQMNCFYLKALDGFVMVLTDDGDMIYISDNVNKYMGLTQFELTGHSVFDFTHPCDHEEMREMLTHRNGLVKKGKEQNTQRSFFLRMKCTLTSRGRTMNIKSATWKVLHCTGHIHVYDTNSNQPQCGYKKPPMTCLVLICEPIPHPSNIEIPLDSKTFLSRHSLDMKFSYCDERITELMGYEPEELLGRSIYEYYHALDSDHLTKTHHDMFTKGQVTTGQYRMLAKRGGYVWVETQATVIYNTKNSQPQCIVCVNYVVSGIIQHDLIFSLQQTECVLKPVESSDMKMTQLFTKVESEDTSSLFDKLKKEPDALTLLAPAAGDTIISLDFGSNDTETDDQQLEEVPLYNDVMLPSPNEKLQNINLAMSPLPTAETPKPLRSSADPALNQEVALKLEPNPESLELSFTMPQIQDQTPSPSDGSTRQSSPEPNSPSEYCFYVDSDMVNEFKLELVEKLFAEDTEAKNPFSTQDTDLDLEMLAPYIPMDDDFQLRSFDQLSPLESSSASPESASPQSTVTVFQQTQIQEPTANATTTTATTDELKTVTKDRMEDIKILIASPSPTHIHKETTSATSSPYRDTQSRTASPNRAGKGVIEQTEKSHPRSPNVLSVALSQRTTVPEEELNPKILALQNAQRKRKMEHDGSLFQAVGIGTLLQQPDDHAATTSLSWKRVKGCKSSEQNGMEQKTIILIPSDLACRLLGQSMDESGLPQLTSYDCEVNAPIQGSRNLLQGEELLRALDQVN
Hepatocyte nuclear factor 6 (Homo sapiens), sequence (Q9UBC0 whole entry, looked up, the tested form may be a part): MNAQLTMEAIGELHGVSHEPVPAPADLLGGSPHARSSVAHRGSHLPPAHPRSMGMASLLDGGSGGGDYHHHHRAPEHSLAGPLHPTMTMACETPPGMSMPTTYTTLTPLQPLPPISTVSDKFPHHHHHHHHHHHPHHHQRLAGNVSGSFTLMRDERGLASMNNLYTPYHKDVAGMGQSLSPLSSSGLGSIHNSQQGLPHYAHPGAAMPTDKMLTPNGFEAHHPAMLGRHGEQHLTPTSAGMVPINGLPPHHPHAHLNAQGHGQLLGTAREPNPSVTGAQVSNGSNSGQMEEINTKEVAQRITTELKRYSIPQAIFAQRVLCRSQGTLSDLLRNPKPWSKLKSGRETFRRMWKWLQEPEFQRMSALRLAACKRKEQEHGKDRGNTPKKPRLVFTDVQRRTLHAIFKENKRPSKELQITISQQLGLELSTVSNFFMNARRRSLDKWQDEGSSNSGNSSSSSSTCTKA

On to `CCc1ccc(C(c2ccc(CC)cc2)C(Cl)Cl)cc1`, for which the result in [1], in experiment [2], in [3], in [4], in experiment [5] and in [6] was inactive. The outcome in [7], in experiment [8], in [9] and in experiment [10] was inactive.
`CCN(Cc1cccc(S(=O)(=O)O)c1)c1ccc(C(=C2C=CC(=[N+](CC)Cc3cccc(S(=O)(=O)O)c3)C=C2)c2ccc(O)cc2S(=O)(=O)[O-])cc1`: the compound was classed as inactive in [1], in experiment [2], in experiment [3], in [4], in experiment [5] and in experiment [6]. Also, the compound was classed as inactive in [7], in experiment [8] and in experiment [9].
Turning to `CCO[Si](CCC(F)(F)C(F)(F)C(F)(F)C(F)(F)C(F)(F)C(F)(F)F)(OCC)OCC`, the outcome in experiment [1], in [2], in experiment [3], in experiment [4], in [5] and in experiment [6] was inactive. The call in [7], in experiment [8] and in experiment [9] was inactive.
Take `CC(C)(C)c1ccc(OC2CCCCC2O)cc1` (configuration not stated): the compound was classed as inactive in [1], in [2], in experiment [3], in experiment [4], in experiment [5] and in experiment [6]. In addition, the call in [7] and in [8] was inactive.
For the compound `O=P(O)(O)OCCC(F)(F)C(F)(F)C(F)(F)C(F)(F)C(F)(F)C(F)(F)F`, the call in experiment [1], in experiment [2], in experiment [3], in experiment [4], in [5] and in experiment [6] was inactive. Also, the outcome in experiment [7], in [8] and in experiment [9] was inactive.
`FC(F)(F)C(F)(F)C(F)(F)C(F)(F)C(F)(F)C(F)(F)C(F)(F)Br`: the call in [1], in experiment [2], in experiment [3], in experiment [4], in experiment [5] and in experiment [6] was inactive. For the same compound, the call in [7] and in experiment [8] was inactive.
As for `O=C(Cl)C(F)(F)C(F)(F)C(F)(F)C(F)(F)C(F)(F)C(F)(F)C(F)(F)C(F)(F)F`, the compound was classed as inactive in experiment [1], in experiment [2], in [3], in experiment [5], in experiment [6] and in experiment [7]. Moreover, the call in experiment [8] was inactive. Besides, the AC50 in experiment [4] was 33.4 µM (active); in [9], 49.6 µM (active).
Turning to `CC(C)OC(=O)c1ccccc1C(=O)OC(C)C`, the outcome in experiment [1], in [2], in [3], in experiment [4], in experiment [5] and in experiment [6] was inactive. Moreover, the call in [7], in [8], in experiment [9] and in experiment [10] was inactive.
In the case of `FC(F)(F)C(F)(F)C(F)(F)C(F)(F)C(F)(F)C(F)(F)C(F)(F)C(F)(F)CCS`, the compound was called inactive in experiment [1], in experiment [2], in experiment [3], in [4], in [5] and in experiment [6]. The compound was classed as inactive in [7], in [8] and in experiment [9].
For the compound `O=C(O)C(F)(F)C(F)(F)C(F)(F)C(F)(F)C(F)(F)C(F)(F)C(F)(F)C(F)(F)C(F)(F)C(F)(F)C(F)(F)C(F)(F)C(F)(F)F`, the compound was classed as inactive in experiment [1], in [2], in experiment [3], in [4], in experiment [5] and in experiment [6]. The call in experiment [7] and in experiment [8] was inactive.
As for `COC(OC(C)=O)c1ccccc1` (configuration not stated), the result in [1], in [3], in [4], in experiment [5], in experiment [6] and in [7] was inactive. In experiment [8], the result was inactive.
Take `CC/C=C\CCOC(=O)c1ccccc1`: the outcome in experiment [1], in experiment [2], in experiment [3], in experiment [4], in [5] and in experiment [6] was inactive. The compound was called inactive in experiment [7], in experiment [8] and in [10].
Take `CCCCC(CC)COP(=O)(O)OCC(CC)CCCC` (configuration not stated): the compound was classed as inactive in experiment [1], in [2], in experiment [3], in experiment [4], in experiment [5] and in experiment [6]. Moreover, the call in experiment [7], in experiment [8], in experiment [9] and in experiment [10] was inactive.
For `Oc1ccc(Nc2ccccc2)cc1`, the compound was classed as inactive in experiment [1], in experiment [2], in experiment [3], in experiment [4], in [5] and in experiment [6]. The compound was called inactive in [7] and in [8]. The figures for the half-maximal activity concentration (AC50) in [9] and in [10] were 168 µM (active) and 61.1 µM (active), respectively.
With `CC(CCl)OP(=O)(OC(C)CCl)OC(C)CCl` (configuration not stated), the call in experiment [1], in experiment [2], in experiment [3], in [4], in experiment [5] and in experiment [6] was inactive. Further, the compound was called inactive in experiment [7], in [8] and in [10].
On to `O=C(O)C(F)(F)C(F)(F)OC(F)(F)F`, for which the result in experiment [1], in experiment [2], in experiment [3], in [4], in experiment [5] and in experiment [6] was inactive. For the same compound, the call in experiment [7], in experiment [8], in experiment [9] and in [10] was inactive.
In the case of `O[Si](c1ccccc1)(c1ccccc1)c1ccccc1`, the concentration at half-maximal activity (AC50) was 134 µM (active) in experiment [1], 10.2 µM (active) in experiment [2] and 33.3 µM (active) in [10]. Besides, the compound was classed as inactive in [3], in experiment [4], in experiment [5], in experiment [6], in [7] and in experiment [8].
`C#C[C@]1(O)CC[C@H]2[C@@H]3CCc4cc(OC)ccc4[C@H]3CC[C@@]21C`: the call in [1], in [2], in [3], in [4], in experiment [5] and in experiment [6] was inactive. The result in experiment [7], in [8] and in experiment [9] was inactive. Besides, in experiment [10], the AC50 is 7.54 µM (active).
As for `CCCCOCCOCCOC(=O)CCCCC(=O)OCCOCCOCCCC`, the outcome in [1], in experiment [2], in [3], in experiment [4], in experiment [5] and in experiment [6] was inactive. Further, the outcome in [7], in [8] and in experiment [10] was inactive.
Turning to `CC/C=C\CCOC(C)=O`, the outcome in experiment [1], in experiment [3], in experiment [4], in experiment [5], in [6] and in experiment [7] was inactive. Besides, in experiment [8], the outcome was inactive.
Turning to `Cc1ccc(S(=O)(=O)OCC(F)(F)C(F)(F)C(F)(F)C(F)(F)C(F)(F)C(F)F)cc1`, the result in experiment [1], in [2], in experiment [3], in experiment [4], in experiment [5] and in [6] was inactive. Also, the compound was called inactive in experiment [7], in [8] and in [10].
As for `FC(F)(F)C(F)(F)C(F)(F)C(F)(F)C(F)(F)C(F)(F)C(F)(F)I`, the compound was classed as inactive in experiment [1], in experiment [2], in experiment [3], in experiment [4], in experiment [5] and in experiment [6]. The outcome in experiment [7], in experiment [8], in experiment [9] and in experiment [10] was inactive.
As for `O=S(=O)(OCCOC(F)(F)F)C(F)(F)F`, the outcome in experiment [1], in experiment [2], in experiment [3], in experiment [4], in experiment [5] and in [6] was inactive. Besides, the compound was classed as inactive in experiment [7], in [8], in [9] and in [10].
For `FC(F)(F)C(F)(F)C(F)(F)C(F)(F)C(F)(F)C(F)(F)C(F)(F)C(F)(F)F`, the compound was called inactive in experiment [1], in [2], in experiment [3], in [4], in [5] and in experiment [6]. Also, the compound was classed as inactive in [7], in experiment [8] and in experiment [10].
